TRPV1 ag – HTS Assay for Compounds that Act as Agonists of the Vanilloid Receptor 1. AID 540275, 2011. TRPV1-expressing cells, Fluo-8 calcium influx, agonist mode. activation, % at 8.33 µM. Transient receptor potential cation channel subfamily V member 1 (Homo sapiens), Q8NER1. 320,000 tested, 0.19% active; in the data active means activation above about 80%; inconclusive means between about 30% and that limit; further: 0% is about no effect
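Cells expressing TRPV1 were dye-loaded with Fluo-8 and read kinetically: 10 s baseline, 3 min after compound (agonist portion), then 2 min after EC20 capsaicin (allosteric enhancer portion). Calcium-bound dye fluorescence at 480/520 nm.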
D1 antagonist – Antagonist of Human D 1 Dopamine Receptor: qHTS; activity change, negative = inhibition, % at 10 µM; HEK293 TREx D1 cells, calcium flux, dopamine EC80; stronger effect = lower value; D(1A) dopamine receptor (Homo sapiens), P21728; 360,000 tested, 3.2% active; in the data active means activity change below about -30%; further: on the % scale 0 is the no-effect control and ±100 the full control effect
Target sequence (P21728 whole entry, looked up): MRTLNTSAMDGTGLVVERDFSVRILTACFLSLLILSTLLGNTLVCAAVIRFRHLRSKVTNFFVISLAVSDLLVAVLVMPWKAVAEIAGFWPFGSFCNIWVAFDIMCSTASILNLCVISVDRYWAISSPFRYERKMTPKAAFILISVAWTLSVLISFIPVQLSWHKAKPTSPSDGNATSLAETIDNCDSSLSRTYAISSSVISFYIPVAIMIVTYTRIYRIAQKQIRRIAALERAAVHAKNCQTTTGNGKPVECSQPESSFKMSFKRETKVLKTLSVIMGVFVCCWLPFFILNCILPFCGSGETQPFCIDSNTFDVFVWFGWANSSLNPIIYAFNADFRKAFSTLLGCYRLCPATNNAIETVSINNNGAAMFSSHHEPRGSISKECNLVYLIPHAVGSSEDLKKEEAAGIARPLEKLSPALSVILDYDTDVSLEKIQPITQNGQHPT
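Allosteric or orthosteric antagonism assessed as attenuation of the calcium response to EC80 dopamine, added 180 s after compound, in induced HEK293 Trex D1 cells loaded with no-wash calcium dye.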
D1 agonist – Allosteric Agonists of the Human D1 Dopamine Receptor: qHTS; HEK293 T-REx D1 cells, calcium flux, agonist mode; activation, % at 2 µM; 360,000 tested, 1% active; AID 504660, 2011; in the data active means activation above about 30%; further: 0% is about no effect
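Agonism was scored from calcium flux recorded over 180 s (1 read/s) after pintool compound addition, following a 10-cycle baseline. Cells were inducible force-coupled HEK293 TREx D1, plated overnight at 30 C and loaded with no-wash calcium dye.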
TRPV1 PAM – HTS Assay for Compounds that Act as Potentiators of the Vanilloid Receptor 1; Transient receptor potential cation channel subfamily V member 1 (Homo sapiens), Q8NER1; TRPV1-expressing cells, Fluo-8 calcium influx, capsaicin EC20 potentiation; potentiation, % at 8.33 µM; 320,000 tested, 0.02% active; in the data active means potentiation above about 80%; inconclusive means between about 30% and that limit; further: 0% is about no effect
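Cells expressing TRPV1 were dye-loaded with Fluo-8 and read kinetically: 10 s baseline, 3 min after compound (agonist portion), then 2 min after EC20 capsaicin (allosteric enhancer portion). Calcium-bound dye fluorescence at 480/520 nm.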
D1 potentiator – Potentiators of Human D1 Dopamine Receptor: qHTS; potentiation, % at 10 µM; 360,000 tested, 0.036% active; HEK293 TREx D1 cells, calcium flux, dopamine EC20 potentiation; D(1A) dopamine receptor (Homo sapiens), P21728; in the data active means potentiation above about 30%; further: 0% is about no effect
* marks the source's active call; other numbers are inactive results; u = inconclusive; x = no result shown. In the library only some 4.2% were active in any assay of this set; here they are far more common.

SMILES | TRPV1 ag | D1 antagonist | D1 agonist | TRPV1 PAM | D1 potentiator
Cc1cc(C)c(C#N)c(SCCN2CCOCC2)n1 | -1 | -31* | 0 | 6 | -3
COc1ccccc1NS(=O)(=O)c1cc([N+](=O)[O-])ccc1N/N=C/c1c[nH]c2ccccc12 | -7 | -4 | 61* | 3 | -7
CCOCCCNc1nc2c(C)cccn2c(=O)c1/C=C1\SC(=S)N(CC(C)C)C1=O | 4 | -11 | 30* | -1 | -4
O=S(=O)(c1cccc(F)c1)N1CCc2sccc2C1c1ccc(OC(F)(F)F)cc1 (stereo not given) | 9 | -41* | 27 | 0 | -1
COc1cccc(NC(=O)C2CCC(CNS(=O)(=O)c3csc(C(N)=O)c3)CC2)c1 (stereo not given) | x | -2 | 1 | x | -1
CC1CCN(S(=O)(=O)c2ccc(C(=O)N3CCOCC3)cc2)CC1 | 0 | -35* | 0 | 3 | -6
O=C(CS(=O)c1cccc(C(F)(F)F)c1)Nc1ccccc1Cl (stereo not given) | 2 | -47* | 4 | -8 | -8
CCCOc1ccc(C(=O)c2nc3c(n2O)CCCC3)cc1 | 2 | -32* | 6 | 10 | -5
O=C(Nc1cccc(Cl)c1)c1cc(-c2ccc3c(c2)OCCO3)on1 | x | 0 | -3 | x | 0
Cc1cnc(C(=O)OCC(=O)c2ccc(C3CCCCC3)cc2)cn1 | 0 | -31* | 7 | 1 | -2
Cc1ccc(C(=O)NC2(C(F)(F)F)C(=O)Nc3c2c(=O)[nH]c(=O)n3CCc2ccccc2)cc1 (stereo not given) | x | -40* | 0 | x | -6
O=[S+]([O-])(c1ccc2c(c1)OCCO2)N1CCN([S+](=O)([O-])c2ccc(F)cc2Cl)CC1 | x | -19 | 6 | x | 4
Cc1ccccc1CNC(=O)C1CCCN(c2nnc(C)c3c(C)n(-c4ccccc4)nc23)C1 (stereo not given) | u | 16 | 11 | -33 | 46*
CCCC(=O)Nc1cccc(NC(=O)c2ccc(C)c([N+](=O)[O-])c2)c1 | -2 | -34* | -1 | -2 | -7
CCn1cc(C(=O)O)c(=O)c2cc(S(=O)(=O)N(C)C)ccc21 | -5 | -37* | 4 | -28 | 0
O=[N+]([O-])c1ccc(CN2CCN(Cc3c[nH]c4ccccc34)CC2)cc1 | 0 | -72* | 21 | -2 | -7
O=C(Nc1ccccc1C(F)(F)F)Nc1c[nH]c(=O)[nH]c1=O | x | 6 | 1 | x | -4
CCOc1ccccc1NC(=O)N1CC(CC)Oc2ccccc21 (stereo not given) | x | 0 | 0 | x | -1
CC(=O)c1cc2c(cc1NC(=O)CSc1nc3ccccc3o1)OCO2 | 2 | -35* | 2 | 7 | 7
Nc1nc(CN2CCN(Cc3ccccc3)CC2)nc(Nc2ccccc2)n1 | 6 | -38* | 2 | 6 | 0
Cc1ccc2c(=O)cc(C(=O)Nc3c(C)cccc3C)oc2c1 | x | -32* | -2 | x | -3
O=C(CSc1nc2c(oc3ccccc32)c(=O)n1-c1ccccc1)Nc1ccc(F)c(Cl)c1 | x | -6 | 1 | x | 4
COc1cc(OC)c(N(C)C(=O)CSc2c3c(nc4ccc(Cl)cc24)CCCC3)cc1Cl | x | 8 | 8 | x | 9
O=C(NCc1ccccc1)c1c2c(nc3ccccc13)C(=O)N(C1CCCCC1)C2 | x | 8 | 1 | x | -4
Cn1c(SCC(=O)Nc2ccccc2)nnc1C(F)(F)F | 1 | -30 | 2 | 6 | 0
SMILES | TRPV1 ag | D1 antagonist | D1 agonist | TRPV1 PAM | D1 potentiator
CC(=O)Oc1ccc(/C=C2/Oc3ccccc3C2=O)cc1 | 20 | 11 | 12 | -19 | 1
COc1ccc(Oc2c(-c3ccc(O)cc3O)n[nH]c2C)cc1 | 1 | 0 | 3 | 6 | -5
C=CCN1c2ccccc2[C@]23C[C@@H](C(=O)OC)N(C(=O)NCCC)C2=NC(C(=O)OC)=C(C(=O)OC)[C@H]13 | -3 | -33* | 10 | 17 | 0
CCOc1ccc(NC(=O)CSc2nnnn2C2CCCC2)cc1 | 1 | -1 | 47* | 15 | x
Cc1nn(C)c(C)c1NC(=O)/C(C#N)=C\N(C)C | 1 | -54* | 2 | -1 | -2
CCC(=O)OCCNc1cc(SCCC(=O)OC)c2nonc2c1[N+](=O)[O-] | -1 | -3 | 1 | 0 | 6
COc1ccc(C)cc1NC(=O)NCc1ccc2c(c1)CCN2C(=O)c1ccccc1 | x | -2 | 0 | x | -4
CC(C)(C)c1ccc(S(=O)(=O)NCCc2ccncc2)cc1 | 25 | -95* | 5 | -9 | -6
COc1ccc(-c2nc(C(=O)Nc3cccc(C(C)=O)c3)nn2-c2ccccc2Cl)cc1 | x | -9 | 2 | x | -3
COCCNC(=O)Cn1c(=O)n(CCCCCC(=O)NCc2ccccc2Cl)c(=O)c2sccc21 | x | 3 | -3 | x | 0
Nc1cc(S(=O)(=O)Nc2ccc(Cl)cc2)ccc1N1CCOCC1 | 6 | -15 | 15 | -5 | -7
N#Cc1nc(Nc2cccc(Br)c2)nc(NC2CCCC2)n1 | x | -14 | 7 | x | -4
COc1ccc(O)c(C(=O)c2coc(=N)c(C(=O)Nc3ccc(SC(F)F)cc3)c2)c1 | 5 | -11 | 33* | -15 | -1
COCCCN1C(=O)c2oc3ccccc3c(=O)c2C12C(=O)N(C)c1ccccc12 (stereo not given) | x | -7 | 2 | x | -1
Cc1ccc(-n2ncc3c(NCCc4ccccc4)ncnc32)cc1Cl | x | -36* | 7 | x | -3
O=C1CC(NCc2ccc3c(c2)OCO3)C(=O)N1CCc1ccccc1 (stereo not given) | x | -11 | 18 | x | -2
Cc1ccc(Cl)cc1NC(=S)N(CCCN1CCOCC1)Cc1ccccn1 | 8 | -74* | 0 | -1 | 0
O=C(Cc1ccc(Cl)cc1Cl)Nc1ccc(OC(F)F)c(Cl)c1 | 6 | -24 | 14 | 4 | -1
CCOc1ccccc1NC(=O)Cn1c(=O)n(CC(=O)NCc2ccccc2Cl)c(=O)c2sccc21 | x | 3 | 2 | x | -1
COc1ccc2c(c1)c1c(c(=O)n(-c3ccc(F)c(Cl)c3)c(=O)n1CC(N)=O)n2C | x | 5 | 0 | x | 1
CCCCCn1c(=N)c(S(=O)(=O)c2ccccc2)cc2c(=O)n3ccccc3nc21 | x | -62* | 1 | x | 0
COc1ccc(/C=C2\SC(=Nc3ccccc3)NC2=O)cc1 | 5 | 1 | 3 | 14 | -6
Cc1ccc(N(C)S(=O)(=O)c2cccc(C(=O)Nc3ccc(N4CCOCC4)cc3)c2)cc1 | 19 | -39* | 3 | -5 | -7
